Reference: PubChem BioAssay (Tox21)
Results filed as inconclusive are left out. Entries that show only a call come without a potency. Activity calls are given as the source filed them. Calls follow the shape of the dose curve; as a rule, active = well fitted inhibition curve with a large enough effect in the signal ratio in the repeat runs; inconclusive = weak or mixed curves, or effect the other way; inactive = flat fitted curve, though single readings scatter; the % refers to the signal ratio. Starred links: 1 amine or outer side, 2 acyl side, 3 side chain; linkers in the order of their positions; H or OH if unused. Positions of bridges follow the written chain, without caps; N, C: chain ends. Non-standard residues stand in square brackets, D forms with d. Residues, ends and D or L forms follow the SMILES beside them. *: point of attachment. X5 = NC1=N[C@@H]([C@H](N[*:1])C(=O)[*:2])C[C@H](O)N1; ΔAla(Z-3-ureido) = NC(=O)N/C=C(\N)C(=O)O; β3hOrn = NCCC[C@H](N)CC(=O)*; Orn = NCCC[C@H](N)C(=O)O; Dap = NC[C@H](N)C(=O)O; Mpa = O=C(O)CCS

Assay: qHTS assay for small molecule disruptors of the mitochondrial membrane potential (AID 720635)
Details: HepG2 mitochondrial membrane potential, Mito-MPS dye ratio; series mostly up to 83.2 µM
Procedure, shortened: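 HepG2 cells exposed to compound 1 hr at 37C, then Mito-MPS dye 30 min. Ratio read of aggregate (540/590 nm) versus monomer (490/535 nm) fluorescence.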
Potency is read from the fitted curve at half-maximal effect.

| Structure (SMILES) | Potency |
| --- | --- |
| COCC1=C(C(=O)OC(C)OC(=O)OC(C)C)N2C(=O)[C@@H](NC(=O)/C(=N\OC)c3csc(N)n3)[C@H]2SC1 (stereo partly drawn) | inactive |
| CO[C@@H]1[C@@H](O[C@@H]2O[C@H](C)[C@@H](O[C@H]3C[C@@](C)(O)[C@@H](OC(=O)CC(C)C)[C@H](C)O3)[C@H](N(C)C)[C@H]2O)[C@@H](CC=O)C[C@@H](C)[C@@H](O)/C=C/C=C/C[C@@H](C)OC(=O)C[C@H]1O | inactive |
| CC(=O)O[C@H]1C[C@@H]2CC[C@@H]3[C@H](CC[C@@]4(C)[C@H]3C[C@H](N3CC[N+](C)(C)CC3)[C@@H]4OC(C)=O)[C@@]2(C)C[C@@H]1N1CC[N+](C)(C)CC1 | inactive |
| NCCC[C@H](N)CC(=O)N[C@H]1CNC(=O)[C@H]([C@H]2C[C@H](O)NC(N)=N2)NC(=O)/C(=C/NC(N)=O)NC(=O)[C@H](CO)NC(=O)[C@H](CO)NC1=O (β3hOrn-[Dap]SS[ΔAla(Z-3-ureido)][X5]; lactam 1-C) | inactive |
| CCOc1ccc(C[C@H]2NC(=O)CCSSC[C@@H](C(=O)N3CCC[C@H]3C(=O)N[C@@H](CCCN)C(=O)NCC(N)=O)NC(=O)[C@H](CC(N)=O)NC(=O)[C@H]([C@@H](C)O)NC(=O)[C@H]([C@@H](C)CC)NC2=O)cc1 ([Mpa][dY](Et)ITNCP[Orn]G-NH2; disulfide 1-6) | inactive |
| O=P(O)(O)C(O)(Cc1cnc2ccccn12)P(=O)(O)O | inactive |
| OCC(O)COc1ccc(Cl)cc1 (stereo not drawn) | inactive |
| CCCCCCCCCCCCCCCC(=O)OC[C@@H](NC(=O)C(Cl)Cl)[C@H](O)c1ccc([N+](=O)[O-])cc1 | 33.5 µM (active) |
